In the supplement of paper PMC8728848:
Many of the other results were omitted from the sample, so the strongest signals are more common in it than they were.

What was measured:
Assay in all cases: glycan array binding signal (z-score within array); higher = stronger binding
Details in all cases: glycan notation: IUPAC condensed, linker removed; mutation: Y54A
[1] = target: Fuc(a1-2)Gal(b1-4)GlcNAc(b1-2)Man
Summary of the method: (§1)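 Arrays were curated from the Consortium for Functional Glycomics database, 3228 in total, and kept only where the protein sequence was available. Binding is expressed as a within-array Z-score. This score was averaged across arrays of the same protein sequence at different concentrations or buffers and across linkers, and negative values can be read as non-binding.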

[2] = target: Fuc(a1-2)Gal(b1-4)GlcNAc(b1-3)Gal(b1-4)GlcNAc(b1-2)Man(a1-3)[Fuc(a1-2)Gal(b1-4)GlcNAc(b1-3)Gal(b1-4)GlcNAc(b1-2)Man(a1-6)]Man(b1-4)GlcNAc(b1-4)GlcNAc
Summary of the method: as §1

[3] = target: Fuc(a1-2)Gal6S(b1-3)GlcNAc
Summary of the method: as §1

[4] = target: Fuc(a1-2)[Gal(a1-3)]Gal(b1-3)GlcNAc(b1-6)GalNAc
Summary of the method: as §1

[5] = target: Fuc(a1-2)[GalNAc(a1-3)]Gal(b1-3)GalNAc(b1-3)Gal(a1-4)Gal(b1-4)Glc
Summary of the method: as §1

Fuc(b1-3)GlcNAc = target: Fuc(b1-3)GlcNAc
Summary of the method: as §1

[6] = target: Gal(a1-3)Gal(b1-4)GlcNAc(b1-2)Man(a1-3)[Gal(a1-3)Gal(b1-4)GlcNAc(b1-2)Man(a1-6)]Man(b1-4)GlcNAc(b1-4)GlcNAc
Summary of the method: as §1

[7] = target: Gal(a1-3)Gal(b1-4)GlcNAc(b1-6)GalNAc
Summary of the method: as §1

Gal(b1-3)Gal = target: Gal(b1-3)Gal
Summary of the method: as §1

[8] = target: Gal(b1-3)GlcNAc(b1-3)Gal(b1-3)GlcNAc
Summary of the method: as §1

[9] = target: Gal(b1-3)GlcNAc(b1-3)Gal(b1-4)Glc
Summary of the method: as §1

[10] = target: Gal(b1-3)[Fuc(a1-4)]GlcNAc(b1-2)Man
Summary of the method: as §1

[11] = target: Gal(b1-3)[Fuc(a1-4)]GlcNAc(b1-2)Man(a1-3)[Gal(b1-3)[Fuc(a1-4)]GlcNAc(b1-2)Man(a1-6)]Man(b1-4)GlcNAc(b1-4)[Fuc(a1-6)]GlcNAc
Summary of the method: as §1

[12] = target: Gal(b1-4)GlcNAc(b1-2)[Gal(b1-4)GlcNAc(b1-4)]Man(a1-3)[Gal(b1-4)GlcNAc(b1-2)[Gal(b1-4)GlcNAc(b1-6)]Man(a1-6)]Man(b1-4)GlcNAc(b1-4)GlcNAc
Summary of the method: as §1

[13] = target: Gal(b1-4)GlcNAc(b1-3)Gal(b1-4)GlcNAc(b1-3)Gal(b1-4)GlcNAc(b1-3)Gal(b1-4)GlcNAc(b1-2)Man(a1-3)[Gal(b1-4)GlcNAc(b1-3)Gal(b1-4)GlcNAc(b1-3)Gal(b1-4)GlcNAc(b1-3)Gal(b1-4)GlcNAc(b1-2)Man(a1-6)]Man(b1-4)GlcNAc(b1-4)GlcNAc
Summary of the method: as §1

[14] = target: Gal(b1-4)GlcNAc(b1-3)Gal(b1-4)GlcNAc(b1-3)Gal(b1-4)GlcNAc(b1-3)Gal(b1-4)GlcNAc(b1-3)Gal(b1-4)GlcNAc(b1-2)Man(a1-3)[Gal(b1-4)GlcNAc(b1-3)Gal(b1-4)GlcNAc(b1-3)Gal(b1-4)GlcNAc(b1-3)Gal(b1-4)GlcNAc(b1-3)Gal(b1-4)GlcNAc(b1-2)Man(a1-6)]Man(b1-4)GlcNAc(b1-4)[Fuc(a1-6)]GlcNAc
Summary of the method: as §1

[15] = target: Gal(b1-4)GlcNAc(b1-3)Gal(b1-4)GlcNAc(b1-3)Gal(b1-4)GlcNAc(b1-3)Gal(b1-4)GlcNAc(b1-3)Gal(b1-4)GlcNAc(b1-2)[Gal(b1-4)GlcNAc(b1-3)Gal(b1-4)GlcNAc(b1-3)Gal(b1-4)GlcNAc(b1-3)Gal(b1-4)GlcNAc(b1-3)Gal(b1-4)GlcNAc(b1-6)]Man(a1-6)[Gal(b1-4)GlcNAc(b1-3)Gal(b1-4)GlcNAc(b1-3)Gal(b1-4)GlcNAc(b1-3)Gal(b1-4)GlcNAc(b1-3)Gal(b1-4)GlcNAc(b1-2)Man(a1-3)]Man(b1-4)GlcNAc(b1-4)[Fuc(a1-6)]GlcNAc
Summary of the method: as §1

[16] = target: Gal(b1-4)GlcNAc(b1-3)Gal(b1-4)GlcNAc(b1-3)[Gal(b1-4)GlcNAc(b1-3)Gal(b1-4)GlcNAc(b1-6)]GalNAc
Summary of the method: as §1

Gal(b1-6)Gal = target: Gal(b1-6)Gal
Summary of the method: as §1

[17] = target: Gal3S(b1-4)[Fuc(a1-3)]GlcNAc6S
Summary of the method: as §1

Gal3S6S(b1-4)GlcNAc6S = target: Gal3S6S(b1-4)GlcNAc6S
Summary of the method: as §1

Gal4S6S(b1-4)GlcNAc = target: Gal4S6S(b1-4)GlcNAc
Summary of the method: as §1

Gal6S(b1-4)GlcNAc = target: Gal6S(b1-4)GlcNAc
Summary of the method: as §1

[18] = target: GalNAc(b1-3)Gal(a1-4)Gal(b1-4)GlcNAc(b1-3)Gal(b1-4)Glc
Summary of the method: as §1

GalNAc(b1-3)GalNAc = target: GalNAc(b1-3)GalNAc
Summary of the method: as §1

[19] = target: GalNAc3S(b1-4)[Fuc(a1-3)]GlcNAc
Summary of the method: as §1

[20] = target: GlcA3S(b1-3)Gal(b1-4)GlcNAc(b1-3)Gal(b1-4)Glc
Summary of the method: as §1

[21] = target: GlcNAc(b1-2)Gal(b1-3)GalNAc
Summary of the method: as §1

[22] = target: Man(a1-3)[Man(a1-6)]Man(a1-6)[Man(a1-2)Man(a1-3)]Man(b1-4)GlcNAc(b1-4)GlcNAc
Summary of the method: as §1

[23] = target: Neu5Ac(a2-3)Gal(b1-3)GalNAc6S
Summary of the method: as §1

B1: CBP21 (Serratia marcescens), O83009 (protein)
chain: MNKTSRTLLSLGLLSAAMFGVSQQANAHGYVESPASRAYQCKLQLNTQCGSVQAEPQSVEGLKGFPQAGPADGHIASADKSTFFELDQQTPTRWNKLNLKTGPNSFTWKLTARHSTTSWRYFITKPNWDASQPLTRASFDLTPFCQFNDGGAIPAAQVTHQCNIPADRSGSHVILAVWDIADTANAFYQAIDVNLSK
[1]
  glycan array binding signal (z-score): -0.872
[2]
  glycan array binding signal (z-score): 2.34
[3]
  glycan array binding signal (z-score): 4.33
[4]
  glycan array binding signal (z-score): -0.403
[5]
  glycan array binding signal (z-score): -0.164
Fuc(b1-3)GlcNAc
  glycan array binding signal (z-score): -0.276
[6]
  glycan array binding signal (z-score): -0.395
[7]
  glycan array binding signal (z-score): 1.24
Gal(b1-3)Gal
  glycan array binding signal (z-score): -0.635
[8]
  glycan array binding signal (z-score): 0.339
[9]
  glycan array binding signal (z-score): 1.22
[10]
  glycan array binding signal (z-score): 0.608
[11]
  glycan array binding signal (z-score): 0.588
[12]
  glycan array binding signal (z-score): 0.113
[13]
  glycan array binding signal (z-score): 0.181
[14]
  glycan array binding signal (z-score): 5.09
[15]
  glycan array binding signal (z-score): 1.3
[16]
  glycan array binding signal (z-score): -0.31
Gal(b1-6)Gal
  glycan array binding signal (z-score): -0.809
[17]
  glycan array binding signal (z-score): -0.109
Gal3S6S(b1-4)GlcNAc6S
  glycan array binding signal (z-score): 4.88
Gal4S6S(b1-4)GlcNAc
  glycan array binding signal (z-score): 0.517
Gal6S(b1-4)GlcNAc
  glycan array binding signal (z-score): 4.2
[18]
  glycan array binding signal (z-score): -0.857
GalNAc(b1-3)GalNAc
  glycan array binding signal (z-score): -0.995
[19]
  glycan array binding signal (z-score): 0.039
[20]
  glycan array binding signal (z-score): -0.278
[21]
  glycan array binding signal (z-score): -0.7
[22]
  glycan array binding signal (z-score): 0.228
[23]
  glycan array binding signal (z-score): 5.86
